TDP1 inh: qHTS Assay for Inhibitors of Tyrosyl-DNA Phosphodiesterase (TDP1). Tyrosyl-DNA phosphodiesterase 1 (Homo sapiens), Q9NUW8. recombinant TDP1, AlphaScreen DNA substrate cleavage. Potency, µM (titrated, usually from 130 µM), inactives show at the highest dose activity change, negative = inhibition, usual class: inhibitors. 350,000 compounds, 0.28% hits. AID 485290, 2010; also: potency is read from the fitted curve at half-maximal effect; % is scaled to controls: 0 for no effect and ±100 for the full control effect; nearly all actives have a fitted effect of over 40% in size
Target sequence (Q9NUW8 whole entry, looked up): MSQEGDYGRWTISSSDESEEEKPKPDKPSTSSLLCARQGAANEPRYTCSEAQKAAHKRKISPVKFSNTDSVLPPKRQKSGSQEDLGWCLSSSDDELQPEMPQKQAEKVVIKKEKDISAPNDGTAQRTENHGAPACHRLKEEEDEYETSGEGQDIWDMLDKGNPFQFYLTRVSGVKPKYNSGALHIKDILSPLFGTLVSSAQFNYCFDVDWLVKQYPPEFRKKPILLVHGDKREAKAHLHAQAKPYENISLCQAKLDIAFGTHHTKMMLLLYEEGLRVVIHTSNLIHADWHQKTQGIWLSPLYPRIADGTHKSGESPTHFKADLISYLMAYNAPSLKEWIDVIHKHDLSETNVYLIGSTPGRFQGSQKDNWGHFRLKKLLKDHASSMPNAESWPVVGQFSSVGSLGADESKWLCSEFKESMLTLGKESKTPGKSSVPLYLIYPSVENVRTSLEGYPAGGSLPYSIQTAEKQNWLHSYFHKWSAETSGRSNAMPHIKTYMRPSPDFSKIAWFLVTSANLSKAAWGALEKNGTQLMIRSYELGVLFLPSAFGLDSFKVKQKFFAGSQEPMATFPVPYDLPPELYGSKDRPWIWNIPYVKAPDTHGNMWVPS
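Enzyme-compound mixtures sat 15 min at room temperature, followed by a 5 min reaction with 15 nM final substrate and 10 min with AlphaScreen beads. Recombinant human Tdp1 was used at 1 nM final.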
Six1-Eya2 inh: qHTS Assay for Inhibitors of the Six1/Eya2 Interaction | 360,000 compounds, 0.56% hits | Homeobox protein SIX1 (Homo sapiens) + Protein phosphatase EYA2 (Homo sapiens), … | AlphaScreen GST-Six1/His-Eya2 binding, biochemical; active compounds read low | activity change, % (test concentration not listed); in the data active = activity change below about -65%; inconclusive = mostly about -30% to -63%; also: % is scaled to controls: 0 for no effect and ±100 for the full control effect
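Six1/Eya2 binding was read as AlphaScreen signal after compounds were pinned into GST-Six1 plus His-tagged Eya2 (5X stock 250/500 nM) in pH 8.0 Tris/NaCl/TCEP buffer, beads added, then incubated 1 h, 37 C, dark.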
CtBP-E1A blk: qHTS Assay for Inhibitors of the CtBP/E1A Interaction. CtBP / adenovirus E1A interaction (AlphaScreen). AlphaScreen GST-E1A/His-CtBP binding, 1536-well; active compounds read low. activity change, % (no concentration beside the values). 340,000 compounds, 0.49% hits. AID 651724, 2012; in the data active = activity change below about -65%; inconclusive = mostly about -30% to -63%; also: % is scaled to controls: 0 for no effect and ±100 for the full control effect
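Homogeneous bead-based format: GST-tagged E1A captured on glutathione donor beads, His-tagged CtBP on nickel acceptor beads; compounds precede bead addition by 2 h at 37 °C.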
JMJD2A Tudor: qHTS Assay for Inhibitors of JMJD2A-Tudor Domain. Lysine-specific demethylase 4A (Homo sapiens), O75164. AlphaScreen JMJD2A-Tudor / H3K4me3 peptide binding. Potency, µM (highest dose often 114 µM), without a hit: at the highest dose activity change, negative = inhibition, most hits filed as inhibitors. 390,000 compounds, 4.4% hits; also: potency is read from the fitted curve at half-maximal effect; % is scaled to controls: 0 for no effect and ±100 for the full control effect; nearly all actives have a fitted effect of over 50% in size
BAZ2B inh: qHTS Assay for Inhibitors of BAZ2B; AlphaScreen BAZ2B-H3K14Ac peptide displacement; Potency, µM (doses to about 114 µM), for inactives: top-dose activity change, negative = inhibition, hits mostly inhibitors; 360,000 compounds, 4.4% hits; AID 504333, 2011; also: potency is read from the fitted curve at half-maximal effect; % is scaled to controls: 0 for no effect and ±100 for the full control effect; nearly all actives have a fitted effect of over 60% in size
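AlphaScreen luminescence quantifies BAZ2B engagement of H3K14Ac peptide; the protein and biotinylated peptide are both at 50 nM final, buffer PBS pH 7.4 with 0.01% Tween-20, all steps at room temperature.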
HP1b chromo inh: HTS for Inhibitors of HP1-beta Chromodomain Interactions with Methylated Histone Tails. 390,000 compounds, 0.56% hits. Potency, µM (highest dose often 114 µM), without a hit: top-dose activity change, negative = inhibition, hits mostly inhibitors. Chromobox protein homolog 1 (Homo sapiens), P83916. AID 540317, 2011. AlphaScreen HP1-beta / biotin-H3K9me3 peptide binding; also: potency is read from the fitted curve at half-maximal effect; nearly all actives have a fitted effect of over 70% in size
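Compound inhibition of the preformed complex between 50 nM HP1-beta and 50 nM biotinylated H3K9me3 peptide was read by AlphaScreen. Buffer was PBS pH 7.4 with 0.01% Tween-20. Incubations ran 30 min at room temperature, with 10 ug/mL donor/acceptor beads.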
* = called active by the depositor; ? = inconclusive; . = not tested or not shown; ! = not active in a repeat; [ ] = remark or other dose. An excerpt weighted towards active compounds, which were near 5.3% of everything screened. Unless noted, calls follow the shape of the dose curve; as a rule, active = well fitted inhibition curve with a large enough effect; inconclusive = small, poorly fitted or top-dose-only effect; inactive = no such curve, though single readings can be large or run the other way.

SMILES	TDP1 inh	Six1-Eya2 inh	CtBP-E1A blk	JMJD2A Tudor	BAZ2B inh	HP1b chromo inh
COc1ccccc1NC(=O)Cn1c(=O)n(CC2CCC(C(=O)NCCc3ccccc3)CC2)c(=O)c2ccccc21 (stereo not drawn)	-2.5%	.	.	-15.8%	0.5%	18.0%
Cc1c(NC(=O)Cc2cccs2)cccc1[N+](=O)[O-]	-8.2%	-1.0	-15.4	-10.5%[57.1 µM]	50.1µM*	30.9%
O=C(O)c1cc(N/N=C/c2ccncc2)ccc1Cl	5.0%	14.7	0.1	-7.4%	-2.4%	18.0%[57 µM]
COc1ccccc1-c1sc2cc3c(cc2c1-c1ccc(OCCN2CCCCC2)cc1)OCO3	8.1%	-28.9	-2.9	11.2µM*	.	-23.8%
COc1cc2[nH]c3c(Cl)ncnc3c2cc1OC	0.0%	?	-4.4	-12.1%	44.7µM*	20.1%
CCCc1nc2ccccc2c(=O)n1/N=C/c1ccccc1O	6.7%	?	15.4	-19.0%	-5.3%	49.8%
COc1ccccc1N1CCN(Cc2ccco2)CC1	-7.8%	0.5	-7.5	3.16µM*	?	-54.4%
CCCCn1c(NCc2ccncc2)nc2ccccc21	-5.5%	-4.9	2.8	-10.3%	-12.2%	35.7%
O=S(=O)(c1ccccc1)c1nc(-c2ccccc2)oc1N1CCCC1	-10.3%	-14.1	5.0	79.4µM*	-4.5%	5.9%
COc1ccc(Nc2nc(NN)nc(Nc3ccc(OC)cc3)n2)cc1	.	-0.3	.	44.7µM*	25.1µM*	15.3%
COc1ccccc1Nc1nc(N)nc(CN2CCC(C)CC2)n1	5.3%	-17.3	-12.5	?	-26.4%	13.9%
COc1ccccc1NS(=O)(=O)c1ccc(C(=O)OCC(=O)NCc2ccco2)cc1	2.1%	-10.6	-3.9	-12.0%	50.1µM*	22.5%
O=C1NN(c2cccc(Br)c2)C(=O)/C1=C\c1ccc(O)cc1	.	-1.0	.	-25.4%	-35.8%	1.9%
CCCCC	5.4%	.	.	.	.	.
CCc1ccc(/C(C)=N/NC(=O)CNC(=O)/C=C/c2ccco2)cc1	.	?	-1.8	22.4µM*	.	22.4µM*
O=[S+]([O-])(c1ccc(N2CCOCC2)nc1)N1CCN([S+](=O)([O-])c2c(F)cccc2F)CC1	.	.	.	-20.5%	.	.
O=C(CSc1nnc2c(n1)[nH]c1ccc(F)cc12)N1CCOCC1	6.1%	-13.5	-0.2	-4.5%	-2.8%	29.0%
COc1ccc(CNC(=O)C2CCCN(C(=O)c3cnn(-c4ccc(F)cc4)c3-n3cccc3)C2)cc1 (stereo not drawn)	0.0%	.	.	2.4%	-13.9%	28.2%
Cc1ccc(C)n1-c1sc2c(c1C(=O)O)CCCC2	.	-16.7	-1.0	22.4µM*	?	?
COc1ccc(N2CCN(CC(O)COc3c(OC)cccc3OC)CC2)cc1 (stereo not drawn)	.	3.2	8.1	56.2µM*!	79.4µM*	6.2%
N#Cc1c(Sc2ncc(C(F)(F)F)cc2Cl)nsc1C/C=N\OCc1ccccc1Br	12.1%	-10.9	-5.1	?	44.7µM*	-22.5%
CCN(C(=O)c1sc2nc3n(c(=O)c2c1C)CCCC3)c1ccccc1F	3.9%	.	.	-26.0%	-3.1%	78.5%
COC(=O)C1=C(C(=O)OC)C(C(=O)OC)C(C(=O)OC)C(C(=O)OC)(C(=O)OC)C(C(=O)OC)=C1C(=O)OC (stereo not drawn)	.	9.0	2.0	89.1µM*	.	50.1µM*
O=C(O)c1ccc(N/N=C/C2=C(N3CCOCC3)C(=C\c3ccccc3)/CC2)cc1	.	-5.2	1.6	?	50.1µM*	?
Oc1cccc(-c2sc3ccccc3c2-c2ccc(OCCN3CCCCC3)cc2)c1	.	-22.3	-1.7	.	.	.
SMILES	TDP1 inh	Six1-Eya2 inh	CtBP-E1A blk	JMJD2A Tudor	BAZ2B inh	HP1b chromo inh
C#CCOCCOCCOCCNc1nc(N2CCN(C(=O)[C@H]([C@@H](C)CC)n3cc([C@@H](N)CC(C)C)nn3)CC2)nc(N2CCN(C(=O)[C@H](Cc3cc4ccccc4[nH]3)n3cc([C@@H](N)CC(C)C)nn3)CC2)n1	7.1%	.	.	.	56.2µM*	.
COc1ccccc1CNCCCCCCNCCCCCCCCNCCCCCCNCc1ccccc1OC	15.1%[56.1 µM]	.	.	.	.	.
CCn1cc(C(=O)O)c(=O)c2cc(F)c(N3CCN(C(=S)NC(=O)c4ccc(F)cc4)CC3)cc21	.	8.5	-2.7	-19.1%	?	42.3%
COc1ccc(S(=O)(=O)n2nc(-c3ccco3)nc2NCc2ccc(N(C)C)cc2)cc1	6.8%	.	.	12.6µM*	25.1µM*	-26.1%
N#CCCN(C(=O)COC(=O)c1ccc2c(=O)n3c(nc2c1)CCC3)c1ccccc1	5.0%	-5.1	-0.9	14.1µM*	-6.0%	-7.9%
COc1ccc(CN2CCOCC2)cc1	-0.5%	10.5	9.7	-13.0%	?	26.9%
CCc1ccccc1NC(=S)N1CCNC(=O)C1CC(=O)OC (stereo not drawn)	0.0%	6.5	3.2	44.7µM*	-13.8%	-1.3%
CCc1ccc(NC(=O)c2ccc(CN3C(=O)C(C)=C(c4ccc(C)cc4)S3(=O)=O)cc2)cc1	5.8%	.	.	-22.0%	-2.0%	-16.9%
O=C(NCc1ccccc1)C(=O)NCC(c1cccnc1)N1CCN(c2ccccc2)CC1 (stereo not drawn)	-11.7%	.	.	27.3%	-7.3%	85.0%
COC(=O)C1=C(C(=O)OC)SC(=C2C(=S)C(C)(C)N(C(=O)CC(C)C)c3ccccc32)S1	11.7%	?	?	11.2µM*	3.98µM*	-76.5%
Nc1nc(CN2CCN(Cc3ccccc3)CC2)nc(Nc2ccc3c(c2)OCCO3)n1	6.3%	-12.9	-1.5	?	20µM*	26.7%
O=C(Cn1c(=O)c2cccn2c2ccccc21)NCc1ccccc1F	9.1%	.	.	-31.9%	-27.3%	33.0%
CCN(c1ccccc1)S(=O)(=O)c1nnc(NC(=O)COc2ccccc2F)s1	-2.6%	.	.	?	?	-21.6%
CCOC(=O)c1c(-c2ccccc2)csc1NC(=O)C(C)NCCCN1CCOCC1 (stereo not drawn)	-6.3%	-7.9	-15.6	50.1µM*	39.8µM*	?
N#CN1CCC(NC(=O)c2cccc(C(F)(F)F)c2)CC1	0.2%	.	.	-8.2%	.	.
CCN(CC(=O)Nc1ccc(NC(C)=O)cc1)C(=O)c1ccccc1SCc1c(C)noc1C	1.2%	-5.7	3.7	-31.7%	56.2µM*	2.3%
COc1cccc(NC(=O)c2ccc3c(c2)OCCO3)c1	5.9%	3.3	3.8	-1.4%	1.0%	24.0%
